# Data reported in PubChem BioAssay AID1845226 (National Center for Advancing Translational Sciences (NCATS), 2023).
# Inconclusive results are not listed. Unmarked numbers belong to inactive results. Activity calls are given as the source filed them. Calls come from the whole dose curve; as a rule, active = well fitted inhibition curve with a large enough effect; inconclusive = small, poorly fitted or top-dose-only effect; inactive = no such curve, though single readings can be large or run the other way.
# Test: Confirmatory fluorescence-based thiol-reactive (MSTI) qHTS assay for identification of artifact compounds
# Settings: MSTI thiol-reactivity probe, 1 h; series mostly up to 39.2 µM; activity change, negative = inhibition: at the top concentration
# From the text: PI: Alexander Tropsha Ph.D. UNC Eshelman School of Pharmacy University of North Carolina, Chapel Hill, North Carolina Hits from high-throughput screening (HTS) of chemical libraries are often false positives due to their interference with the assay detection technology. In response to this problem, we generated the largest publicly available library of chemical liabilities and developed a free webtool to predict HTS artifacts, both of which are described herein. More specifically, we generated, curated, and integrated HTS datasets for thiol reactivity, redox activity, and luciferase (firefly and nano) activity. Using these curated datasets, we developed and validated several Quantitative Structure-Interference Relationship (QSIR) models to predict nuisance behavior. […] These models were employed for virtual profiling of the National Center for Advancing Translational Science's (NCATS) in-house library, and 256 compounds for each assay were selected for the experimental validation of nuisance behavior. The BA for these external predictions ranged from 58 to 78% for compounds within the applicability domains of the models. […] The models developed in this study, along with aggregation models previously developed by our group (SCAM Detective) were implemented in "Liability Predictor," an online tool which may be used as part of chemical library design or for triaging HTS hits. Both the models and the curated datasets are publicly available at https://liability.mml.unc.edu/.
# PROTOCOL TABLE SEQUENCE No. (e.g., 1, 2, 3, etc.); PARAMETER (e.g., Cells, Incubation, Reagent, etc.); VALUE; DESCRIPTION. 1; Reagent; 4 uL; […]. 2; Compounds and control; 16 nL; Kalypsis pin tool (Wako USA) equipped with a 1536-well pin head. 3; Incubation; 1 hour. 4; Detection; Fluorescence, ViewLux microplate reader, 525 nm excitation, 598 nm emission. NOTES (numbers refer to Sequence numbers above) 1. Assays determining (E)-2-(4-mercaptostyryl)-1,3,3-trimethyl-3H-indol-1-ium (MSTI) reactivity were performed as previously described in the literature with modifications for the quick identification of compounds reacting with thiol. In brief, 4 uL of MSTI or positive control Acetyl-MSTI (final concentrations of 4 uM and 4 uM, respectively) in assay buffer (2% DMSO in 1X PBS pH 7.4) was dispensed into all wells of a 1536-well assay plate (solid-bottom black plate; Greiner Bio One, Monroe, NC). 2. A Wako Pin-tool (Wako Automation, Richmond, VA) was used to transfer 16 nL of compounds (consisting of 7-plates in qHTS format, final concentration range 18.3 nM to 114 uM) or control MLS001163887 (final concentration range 1.22 nM to 40 uM). 3. Plates were centrifuged (121xg, 15 seconds) and incubated for 1 hour at room temperature protected from light. 4. Samples were read for fluorescence (Ex/Em = 525(20)/598(25) nm) on a ViewLux CCD imager (PerkinElmer). Data were normalized to Acetyl-MSTI (0% activity) and MSTI (100% activity) and the resulting percent inhibition data were fitted to a 4-parameter Hill equation using NCATS in-house software.
# Potency is the fitted concentration of half-maximal effect.
SMILES,"activity change, negative = inhibition",Potency
OCC1=C[C@@H](O)[C@@H]2C=CO[C@@H](OC3O[C@H](CO)[C@@H](O)[C@H](O)[C@H]3O)[C@H]12 (stereo not given in full),12.5%,–
COc1ccc(C)cc1NC(=O)CN1C(=O)COc2ccc(S(=O)(=O)NC3CCCC3)cc21,104%,–
CCCCCCCCCCCCCCCC(=O)N[C@H](CN1CCOCC1)[C@H](O)c1ccccc1,–,12.2 µM (active)
COc1ccc(CNC(=O)c2nnn(CC(=O)Nc3cc(C)cc(C)c3)c2N)cc1,234%,–
O=C(COc1cccc(Cl)c1)N1CCC(c2nc3ccccc3o2)CC1,40.2%,–
COc1ccc(Nc2nc(Nc3ccc(OC)cc3OC)nc(N3CCOCC3)n2)c(OC)c1,–,6.12 µM (active)
CCCN(C(=O)Cc1c(C(=O)O)[nH]c2ccc(Cl)cc12)c1ccc(OCC)cc1,158%,–
Nc1c(N=Nc2ccc([N+](=O)[O-])cc2)c(S(=O)(=O)O)cc2cc(S(=O)(=O)O)c(/C=C/c3ccccc3)c(O)c12,–,0.0612 µM (active)
O=C(Cn1cc(SCc2ccccc2F)c2ccccc21)N1CCCCC1,13.1%,–
CCc1cccc(NC(=O)CN2CCCN(Cc3cccc(C)c3)S2(=O)=O)c1,107%,–
COc1ccccc1C(CC(=O)Nc1ccc(F)cc1)c1ccccc1 (stereo not given),283% [at 78.4 µM],–
Cc1c(C(=O)OCCOc2ccccc2)[nH]c2c1C(=O)CC(c1ccccc1)C2 (stereo not given),433%,–
Fc1ccc(-c2cc(-c3ccc(F)cc3)c3c(n2)-c2cc(F)ccc2OC3)cc1,153%,–
Cc1cc(C)cc(-n2c(SCC(=O)N3CCCCCC3)nc3c([nH]c4ccccc43)c2=O)c1,352%,–
COc1ccccc1N1CCN(c2ncnc3c2cnn3-c2ccc(C)cc2)CC1,19.1%,–
COc1cccc(CN2CCCN(Cc3ccc(F)cc3)S2(=O)=O)c1,74.8%,–
CCCS(=O)(=O)N1CCCC(C(=O)NCCCOC)C1 (stereo not given),5.47%,–
Cc1ccc(CN(Cc2ccco2)C(=O)COc2ccc(Cl)cc2Cl)cc1,35.2%,–
Cc1ccc(OCCn2c(CCNC(=O)OC(C)(C)C)nc3ccccc32)cc1,-2.7%,–
O=C1c2ccccc2C(=O)c2c(O)c(O)cc(O)c21,–,0.612 µM (active)

SMILES,"activity change, negative = inhibition",Potency
Nc1ccc(F)cc1F,0.0404%,–
O=C1CC(c2ccc(O)c(O)c2)Oc2cc(O)cc(O)c21 (stereo not given),-4.21%,–
COCCn1c(=N)c(C(=O)NC2CCCC2)cc2c(=O)n3cc(C)ccc3nc21,27.1%,–
COc1ccc(-c2ccc(CCC(=O)O)n2-c2ccccc2O)cc1,–,4.33 µM (active)
COC(=O)c1c(NC(=O)COc2ccc(C(C)C)cc2)sc2c1CCCC2,34%,–
CCc1ccc2c(O)c3c(cc2c1C(=O)OC)C(=O)c1c(O)ccc(O)c1C3=O,–,0.386 µM (active)
O=S1(=O)N=C(Oc2ccc(Br)cc2)c2ccccc21,10.1%,–
CCOC(=O)c1c(NC(=O)c2ccc(S(=O)(=O)N(CC)CC)cc2)sc2c1CCCCC2,4.96%,–
Cc1cn(C2CCC(CO)O2)c(=O)[nH]c1=O (stereo not given),11.8%,–
Cc1ccc(OCCn2c(CCNC(=O)c3c(F)cccc3F)nc3ccccc32)cc1,19.3%,–
Clc1ccc(CNc2cc(-c3ccc4c(c3)OCO4)ncn2)cc1,124%,–
COc1cc(O)c2c(c1)oc(=O)c1c3cc(O)c(O)cc3oc21,–,1.09 µM (active)
O=C(/C=C/c1ccc(O)c(O)c1)OC1C[C@](O)(C(=O)O)C[C@@H](O)[C@H]1O (stereo not given in full),0.358%,–
O=S(=O)(Nc1ccc(S(=O)(=O)Nc2nccs2)cc1)c1ccc2ccccc2c1,160%,–
C/C(=C\c1ccc2c(c1)OCO2)C1Nc2cccc3cccc(c23)N1,–,3.07 µM (active)
CCC(Sc1ncc(S(=O)(=O)c2ccc(Cl)cc2)c(=O)[nH]1)C(=O)Nc1ccc(OC)cc1 (stereo not given),118%,–
COc1ccc(CCn2c3c(c(=O)[nH]c2=S)CN(C(C)C)CN3)cc1OC,48.3%,–
Cc1ccc2cccc(NS(=O)(=O)c3ccccc3[N+](=O)[O-])c2n1,–,4.33 µM (active)
O=C(CSc1nnc(-c2cccc(F)c2)c(-c2cccc(F)c2)n1)NC1CCCCC1,89.3%,–
Cc1nn(C(=O)COc2ccccc2Br)c(C)c1Sc1ccccc1,72.4%,–
